The results in this text go back to PubChem BioAssay AID1347431 (National Center for Advancing Translational Sciences (NCATS), 2020).

In all, about 1,200 compounds went through this assay and fewer than 10 were called active. The call rests on the fitted dose curve; in most records, active means well fitted curve in the direction sought with a large enough effect; inconclusive means small, poorly fitted or top-dose-only effect, or another doubt; inactive means no such curve, though single readings can be large or run the other way. A selection follows.

The nature of the assay: Confirmatory qHTS assay for inhibitors of Activation Induced Cytidine Deaminase (AID): UDG signals. Further: 0% is about no effect. Conditions: UDG coupled enzyme activity counter-screen; series mostly up to 115 µM; activity change, negative = inhibition: at the top concentration. The source says: Assay Provider (PI) Patricia Gearhart Ph.D.
National Institute on Aging
National Institute of Health (NIH), Bethesda, MD
Assay Provider (PI) Rahul Kohli Ph.D.
Perelman School of Medicine
University of Pennsylvania, Philadelphia, PA
Activation-Induced Deaminase (AID) is a cytosine deaminase which converts cytosine into uracil within stretches of ssDNA. The presence of uracil in DNA initiates a cascade of mutagenic DNA repair to introduce point mutations and DNA double strand breaks. Specific targeting of AID to the immunoglobulin heavy chain loci (Igh) promotes mutagenesis in the antibody variable region for somatic hypermutation (SHM) or switch regions leading to class switch recombination (CSR). However, AID also plays a role in accumulating unnecessary mutations across the genome. Mis-targeting of AID results in the initiation of tumor development and leads to greater drug resistance among cancer cells when continually expressed. To identify an AID inhibitor, a small molecule library will be screened in collaboration with NCATS core facility at NIH. To confirm biological function, inhibitors will be examined in an in vitro murine B-cell activation assay and subsequent secondary validation screens. Top molecules will be further screened to identify inhibitory efficacy against a wild type primary splenocytes assay. Using these approaches, we hope to identify a small molecule with great efficacy and low toxicity for use as a molecular probe to further characterize AID's intricacies, or even as a therapeutic.
A FRET based analysis of cytosine deamination, was developed to identify potential inhibitors of AID catalytic activity. This screen has two signal output, Read 1 evaluates the AID inhibition response. The second readout (Read 2) evaluates UDG response and is uses as a counterscreen to exclude false positive inhibitors. Inhibition in AID and inactivity in the UDG signal is the desired outcome for this assay.
SEQUENCE No. (e.g., 1, 2, 3, etc.); […] (e.g., Cells, Incubation, Reagent, etc.); VALUE; DESCRIPTION
1a; Reagent; 3 uL; [4/3x] 1 uM AID/2.67 U/mL UDG
1b; Reagent; 3 uL; 2 U/mL UDG
1c; Reagent; 3 uL; 1 uM AID
2a; Compound; 46 nL; Follow-up plates (0.64 uM - 10 mM)
2b; Control; 46 nL; ATA ([…] - 10 mM)
3; Time; 10 min; incubation at room temperature
5; Time; 4 hr; incubation at room temperature
6; Reagent; 4 uL; [2x] 250 mM NaOH
7; Time; 15 sec; centrifuge at 1000 rpm
8; Time; 30 min; incubation at room temperature
9a; Detection; fluorescence (Read 1: AID); EnVision (PerkinElmer) plate reader, 540 excitation and 590 emission filters
9b; Detection; fluorescence (Read 2: UDG); EnVision (PerkinElmer) plate reader, 560 excitation and 665 emission filters
NOTES (numbers refer to sequence above)
1a; Reagents were dispensed in a medium-binding black solid-bottom Greiner plates (789176F) using a BioRptr liquid dispenser. Dispense 3 uL of [4/3x] 1 uM AID (provided by Kohli lab) and [4/3x] 2 U/mL UDG (NEB M0280L) into columns 1, 2, 5 to 48.
1b; Dispense 3 uL of [4/3x] 2 U/mL UDG into column 3.
1c; Dispense 3 uL of [4/3x] 1 uM AID into column 4.
2a; Compound (7-points [uM]: 0.64; 3.2; 16; 80; 400; 2,000; 10,000; […]) double pin-transferred (Dip Factor = 2) using the Kalypsys (Wako USA) pintool equipped with a 1536 pinhead for a final concentration range of 7.32 nM - 114 uM.
2b; 10 mM Aurintricarboxylic Acid (Sigma A1895) (ATA, 8-point, n = 2, 1:2.5 dilution in column 2) double pin-transferred (Dip Factor = 2) using the Kalypsys (Wako USA) pintool equipped with a 1536 pinhead for a [final] range of 186 nM - 114 uM.
3; Room temperature incubation.
4; Dispense 1 uL of substrate mixture from the Kohli lab [4x] […] DJC20 and [4x] 250 nM DJC23 into columns 1 to 48 .
5; Room temperature incubation.
6; Dispense 4 uL of substrate mixture [2x] 250 mM NaOH into columns 1 to 48.
7; Centrifugation step to remove bubbles.
8; Room temperature incubation
9a; Fluorescence signal (column label AID) was read using the EnVision plate reader. […]
As to `CCCCn1c(-c2ccc(C)cc2)c(C)n2c3c(=O)n(C)c(=O)n(C)c3nc12`, the “activity change, negative = inhibition” value is -8.55% (inactive).
Next, `COc1ccccc1CC(=O)Nc1ccc2nc(Nc3cccc(C(F)(F)F)c3)cc(C)c2c1`: -7.35% (inactive); `CC1CCCCN1CCNC(=O)c1ccc(Cn2c(SCc3ccccc3)nc3cccnc32)cc1` (centres undefined): -1.41% (inactive).
With `CC(C)CCN(Cc1ccco1)C(=O)c1cc2c(s1)-c1ccccc1OC2`, the “activity change, negative = inhibition” value was -3.35% (inactive).
Next, `CCC(C)c1ccc(OCC(=O)Nc2cccc(-c3nc4ncccc4o3)c2)cc1` (centres undefined): -3.86% (inactive); `CCc1ccc(NC(=O)c2cc(C(C)=O)n3ccccc23)cc1`: -4.94% (inactive); `CCc1ccc2oc(C(=O)NCC(c3ccc(Cl)cc3)N3CCOCC3)c(C)c2c1` (centres undefined): -10.8% (inactive).
The figure for `COc1ccc(N(C)C(=O)c2cc3c(s2)-c2ccccc2OC3)cc1` is -11.3% (inactive).
`COc1ccc(C2CC(=O)N3CN(C4CCCCC4)CSC3=C2C#N)c(OC)c1` (centres undefined): the “activity change, negative = inhibition” value is -11.5% (inactive).
Consider `CCn1cc2nc(SCc3cccc(C(F)(F)F)c3)n(Cc3ccc(C)cc3)c(=O)c2n1`, for which the “activity change, negative = inhibition” value is -5.91% (inactive).
Next, `Cc1ccc(-n2ncc(C(=O)N3CCN(Cc4ccccc4)CC3)c2C2CCN(C(=O)OC(C)(C)C)CC2)c(C)c1`: -9.77% (inactive); `CCn1cc(S(=O)(=O)c2ccc(Cl)cc2)c(=O)c2cc(F)c(N3CCOCC3)cc21`: 8.08% (inactive); `Cc1ccc(-n2c(=O)c3oc4ccccc4c3n(Cc3cccc(F)c3)c2=O)cc1C`: 1.83% (inactive).
Next, `O=C(c1cccn1-c1nnc(N2CCCCC2)s1)N1CCN(c2ccc(Cl)cc2)CC1`: -13.6% (inactive); `Cc1ccc(Cl)cc1N1CCN(C(=O)c2ccc3c(c2)N(Cc2ccccc2)CCS3)CC1`: 10.8% (inactive).
Next, `COc1ccc(-c2coc3c2c(C)cc2oc(=O)c(CC(=O)O)c(C)c23)cc1`: -15.3% (inactive); `CCCc1cc(=O)n2[nH]c(NC(=O)c3ccc(C(C)(C)C)cc3)nc2n1`: 14.5% (inactive); `Cc1ccccc1C(=O)Nc1ccc(C(=O)OCc2cc(=O)n3c4c(sc3n2)CCCC4)cc1`: -1.88% (inactive).
As for `Cc1ccc2c(C)c(C(=O)NCC(c3ccc(Cl)cc3)N3CCOCC3)oc2c1` (centres undefined), the “activity change, negative = inhibition” value was -1.8% (inactive).
`CCOC(=O)c1c(C)oc2nc(C)nc(N3CCN(c4ccccc4F)CC3)c12`: the “activity change, negative = inhibition” value was -3.63% (inactive).
The figure for `CCN(CC)C(=O)c1ccc2c(c1)N(Cc1c(F)cccc1Cl)C(=O)c1ccccc1S2` is 0.172% (inactive); for `COc1ccc(-c2nn3c(-c4ccccc4C)nnc3c3ccccc23)cc1` it is -9.22% (inactive); for `COc1ccc(CCNC(=O)CSc2cn(CCNC(=O)c3cccc(C(F)(F)F)c3)c3ccccc23)cc1OC` it is -4.31% (inactive).
The figure for `CCOCCCn1c(=N)c(C(=O)NC(C)c2ccccc2)cc2c(=O)n3cccc(C)c3nc21` (centres undefined) is -12.7% (inactive); for `COc1ccc(CNc2oc(-c3ccc(COc4ccccc4C)o3)nc2C#N)cc1` it is -3.1% (inactive); for `Cc1ccc(Cl)cc1N(C)C(=O)c1sc2nc3n(c(=O)c2c1C)CCCC3` it is -5.4% (inactive).
In the case of `COc1cc2c(=O)c(S(=O)(=O)c3ccc(C)cc3)cn(Cc3cccc(C)c3)c2cc1OC`, the “activity change, negative = inhibition” value was -3.74% (inactive).
Take `O=C(Nc1cc(-c2ccccc2)sc1C(=O)O)c1cccc(F)c1`: the “activity change, negative = inhibition” value is -3.22% (inactive).
The figure for `C=Cc1ccc(CN2C(=O)N(c3ccc(C)c(C)c3)S(=O)(=O)c3ccccc32)cc1` is -4.6% (inactive); for `O=S(=O)(NCCc1nnc2ccc(SCc3ccc(Cl)cc3Cl)nn12)c1ccccc1` it is -1.19% (inactive); for `COc1ccc(-c2cc3ncc(C(=O)c4cc([N+](=O)[O-])ccc4O)cn3n2)cc1` it is 4.06% (inactive).
Next, `Cc1c(C(=O)N(C)c2ccccc2)sc2nc(-c3ccc(F)cc3)cn12`: -7.95% (inactive).
On to `CCOc1ccc2nc(Cl)c(C3CC(c4ccc(C)cc4)=NN3C(=O)CCC(=O)O)cc2c1` (centres undefined), for which the “activity change, negative = inhibition” value is 4.17% (inactive).
The figure for `COc1ccccc1-c1nn(CCC(=O)Nc2ccc(C)cc2)c2nc(C)cc(C)c12` is -6.55% (inactive); for `Cc1ccc(C)c(N2CCN(C(=O)c3cnn(C(C)(C)C)c3C3CCN(C(=O)OC(C)(C)C)CC3)CC2)c1` it is -6.07% (inactive).
Next, `COc1cc2c(cc1OC)C(COc1ccc(F)cc1)N(C(=O)c1cccc(F)c1)CC2` (centres undefined): -11.3% (inactive); `COc1ccc(OC)c(NC(=O)Cn2c(=O)cc(-c3ccccc3)c3c(C)nn(C)c32)c1`: 7.45% (inactive); `Cc1nc2c(C(=O)NCc3ccccc3)c[nH]n2c(=O)c1Cc1ccccc1Cl`: 4.49% (inactive).
Regarding `CCCCCSc1nnc2c(n1)OC(CC)Nc1ccc(Br)cc1-2` (centres undefined), the “activity change, negative = inhibition” value is 6.46% (inactive).
The figure for `CCCCN(CCCC)C(=O)c1cc2c(=O)n3cccc(C)c3nc2s1` is -1.48% (inactive); for `CCOc1ccc(C(=O)/C=C/c2cn(CC(O)CN3CCCCCC3)c3ccccc23)cc1` (centres undefined) it is -4.79% (inactive).
The figure for `CCCc1nc2ccccc2n2c(-c3ccccc3)c3c(=O)n(C)c(=O)n(C)c3c12` is -2.27% (inactive); for `CCCN1CCN(CCCNC(=O)c2cc3c(Cl)nc4ccccc4c3s2)CC1` it is 12.3% (inactive).
As for `COc1ccc(CSc2nc3ccncc3n2Cc2nc(-c3ccc(OC)c(OC)c3)oc2C)cc1`, the “activity change, negative = inhibition” value is 3.79% (inactive).
The figure for `COc1ccc(Cn2cc(C(=O)c3ccc(C)c(C)c3)c(=O)c3ccccc32)cc1` is -4.47% (inactive).
Next, `Cc1ccccc1NC(=O)c1c(NC(=O)C(F)(F)F)sc2c1CCCCC2`: 6.21% (inactive); `O=S1(=O)c2ccccc2N(Cc2ccc(Cl)cc2)c2ccccc21`: 3.98% (inactive).
As for `Cc1cccc(Cn2c(SCc3ccc(C(=O)N4CCCCCC4)cc3)nc3ccncc32)c1`, the “activity change, negative = inhibition” value is 1.99% (inactive).
The figure for `COCCc1nn2c(=O)cc(COC(=O)c3ccc(C(C)(C)C)cc3)nc2s1` is 6.29% (inactive).
Take `CCN(c1cccc(C)c1)S(=O)(=O)c1nnc(NC(=O)c2ccccc2Cl)s1`: the “activity change, negative = inhibition” value is 0.737% (inactive).
The figure for `COc1ccccc1N1CCN(C(=O)c2cc3c(-c4ccccc4F)nn(C)c3s2)CC1` is -3.23% (inactive); for `CCOc1cccc(C(=O)N(Cc2ccc(F)cc2)Cc2ccco2)c1` it is -7.98% (inactive); for `CCOc1ccc(CCNc2ncnc3onc(-c4ccc(Cl)cc4)c23)cc1OCC` it is -4.41% (inactive).
With `Cc1cc(OCCCSc2nc(-c3ccc(C(C)(C)C)cc3)nc3cc(=O)[nH]n23)ccc1Cl`, the “activity change, negative = inhibition” value was -3.24% (inactive).
